# Test results published in PubChem BioAssay (NCATS).
# Where “and” joins values, the source holds several entries; their conditions need not be identical. Identical values can stand only once. Records with an inconclusive call do not appear. Calls of active or inactive are those of the source. The call rests on the fitted dose curve; in most records, active means well fitted inhibition curve with a large enough effect; inconclusive means small, poorly fitted or top-dose-only effect; inactive means flat fitted curve, though single readings scatter.
# Test system: KB-3-1
# Assay: Cytotoxic Profiling of Annotated Libraries Using Quantitative High-Throughput Screening (AID 1296008); further: nearly all actives have a fitted effect of over 60% in size
# Details: Five cell lines viability, CellTiter-Glo ATP luminescence, 48-72 h; max response: active compounds read low
# Summary of the method: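 Cytotoxicity was measured as CellTiter-Glo ATP luminescence, read after 10 min at room temperature. Compound treatment of the cells lasted 48 or 72 hr at 37 degrees Celsius in a qHTS format.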
# On the % scale 0 is the no-effect control and ±100 the full control effect; potency means the concentration at half of the fitted maximal effect.
Compound,max response,Potency
Cc1ccccc1CNc1ncnc2c1ncn2[C@@H]1O[C@H](CO)[C@@H](O)[C@H]1O,-19% (inactive),–
COc1ccc(C2NC(=S)N3C(c4ccc(OC)c(OC)c4)NC(=S)N23)cc1OC (centres undefined),-2.1% (inactive),–
CO[C@H]1C[C@H](O[C@H]2[C@H](C)O[C@@H](O[C@@H]3/C(C)=C/C[C@@H]4C[C@@H](C[C@]5(C=C[C@H](C)[C@@H](C6CCCCC6)O5)O4)OC(=O)[C@@H]4C=C(C)[C@@H](O)[C@H]5OC/C(=C\C=C\[C@@H]3C)[C@]54O)C[C@@H]2OC)O[C@@H](C)[C@@H]1O,–,20.6 µM (active)
CC(=O)O[C@H]1CC[C@@]2(C)C(=CC[C@H]3[C@@H]4CC[C@H](C(C)=O)[C@@]4(C)CC[C@@H]32)C1,2.35% (inactive),–
CO[C@@H]1[C@@H](O[C@@H]2O[C@H](C)[C@@H](O[C@H]3C[C@@](C)(O)[C@@H](OC(=O)CC(C)C)[C@H](C)O3)[C@H](N(C)C)[C@H]2O)[C@@H](CC=O)C[C@@H](C)[C@@H](O)/C=C/C=C/C[C@@H](C)OC(=O)C[C@H]1O,-0.235% (inactive),–
CCC(C)(C)OC(=O)N[C@@H](Cc1c[nH]c2ccccc12)C(=O)N[C@@H](CCSC)C(=O)N[C@@H](CC(=O)O)C(=O)N[C@@H](Cc1ccccc1)C(N)=O,0.713% (inactive),–
O=C(O)c1cccc(/C=C2/C[C@@H]3[C@@H](/C=C/[C@@H](O)C4CCCCC4)[C@H](O)C[C@@H]3O2)c1,-0.588% (inactive),–
O=C1O[C@@H]2[C@@H](O)[C@H](O)O[C@@H]2[C@H]1O,-9.13% (inactive),–
O=P(O)(O)C(Sc1ccc(Cl)cc1)P(=O)(O)O,2.09% (inactive),–
CCCCCCCC(=O)CC[C@@H]1[C@@H](C/C=C\CCCC(=O)OC(C)C)[C@@H](O)C[C@H]1O,7.18% (inactive),–
C=C1C(=C/C=C2\CCC[C@]3(C)[C@@H]([C@H](C)CCCC(C)(C)O)CC[C@@H]23)C[C@@H](O)C[C@@H]1O,4.02% (inactive),–
CCCC(=O)N1CCCN(c2nc(N)c3cc(OC)c(OC)cc3n2)CC1,-12.4% (inactive),–
COC(C)=O,-9.47% (inactive),–
Cc1cc(-n2c(=O)[nH]c(=O)n(C)c2=O)ccc1Oc1ccc(S(=O)(=O)C(F)(F)F)cc1,28.3% (inactive),–
O.O=C([O-])CC([S-])C(=O)[O-].[Au+].[Na+].[Na+] (centres undefined),-7.82% (inactive),–
CCN(CC)c1ccc(N=Nc2ccc(S(=O)(=O)N(C)C)cc2)c(S(=O)(=O)NCC[n+]2ccccc2)c1,-15.2% (inactive),–
CS(=O)(=O)Nc1cc2occ(NC=O)c(=O)c2cc1Oc1ccccc1,1.81% (inactive),–
CC(C)(S)C(=O)N[C@@H](CS)C(=O)O,-0.209% (inactive) and -15.2% (inactive),–
C1CNCCN1,-7.97% (inactive),–
Cc1[nH]cnc1C[C@H]1CCc2c(C)c3ccccc3n2C1=O,-19% (inactive),–
O=C[C@H](O)[C@@H](O)[C@H](O)[C@H](O)CO,-5.79% (inactive),–
NCCC(=O)[N-][C@@H](Cc1cnc[nH]1)C(=O)O.[Zn],-13.6% (inactive),–
C/C(=C(/CCO)SSCC1CCCO1)N(C=O)Cc1cnc(C)nc1N (centres undefined),-15.4% (inactive) and -10.3% (inactive),–
O=S(=O)(O)Oc1ccc(C(c2ccc(OS(=O)(=O)O)cc2)c2ccccn2)cc1,-0.878% (inactive),–
CCCCCCCCCCCCCCCC(=O)O[C@@H]1CC(C)=C(/C=C/C(C)=C/C=C/C(C)=C/C=C/C=C(C)/C=C/C=C(C)/C=C/C2=C(C)C[C@@H](OC(=O)CCCCCCCCCCCCCCC)CC2(C)C)C(C)(C)C1,-27.5% (inactive),–
CC1(C)C2CC[C@]3(C)[C@H](C(=O)C=C4[C@@H]5C[C@@](C)(C(=O)O)CC[C@]5(C)CC[C@]43C)[C@@]2(C)CC[C@@H]1O[C@H]1O[C@H](C(=O)O)[C@@H](O)[C@H](O)[C@H]1O[C@@H]1O[C@H](C(=O)O)[C@@H](O)[C@H](O)[C@H]1O (some centres undefined),-22.6% (inactive),–
CC(=O)[C@@]1(O)CC[C@H]2[C@@H]3C=C(Cl)C4=CC(=O)CC[C@]4(C)[C@H]3CC[C@@]21C,-17.5% (inactive),–
CN(C)Cc1ccccc1,-10.5% (inactive),–
CCOC(=O)[C@H](CCc1ccccc1)N[C@@H](C)C(=O)N1CC2(C[C@H]1C(=O)O)SCCS2,-20.5% (inactive),–
